Drawing on PubChem BioAssay (NCI), this text covers growth for 75 compounds.

The structures appear in SMILES notation. Compounds without any hit were thinned out: in the full panel of roughly 83,000, 20% have a hit.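 The endpoint reported here, percent growth, reads 100 for growth as untreated, 0 for no net growth and -100 for all cells dead.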 Unmarked numbers belong to inactive results. Calls of active or inactive are those of the source. How the source made its calls: active means growth percent below 10; inactive means the rest.

The subject of the assay is HL-60(TB) leukemia. Put plainly: NCI-60 one-dose screen, 48 h (100 = growth as untreated, 0 = no growth, -100 = all killed). Particulars: 10 µM unless noted.

With `C=C(CNCCc1ccc(O)cc1)[C@@H]1CC[C@]2(CO)CC[C@]3(C)[C@H](CC[C@@H]4[C@@]5(C)CCC(=O)C(C)(C)[C@@H]5CC[C@]43C)[C@@H]12`, the growth was -41.5% (active).

On to `Cc1cc2c(cc1C)N(C(=O)CCl)CCN2C(=O)CCl`, for which the growth was -41.3% (active).

`CCOC(=O)c1[nH]c(=O)c2c(C)nc(-c3ccccc3)cc2c1O`: the growth was 111%.

Turning to `Fc1ccc2c(CN3CCO[C@H](COc4cccc(Cl)c4)C3)c[nH]c2c1`, the growth is 27.1%.

As to `COc1cc(OC)c(C(=O)/C=C/c2cc3c(cc2OCc2ccccc2)OC(C)(C)CC3)cc1CC=C(C)C`, the growth was -28.5% (active).

Take `CCCCc1ccc2nc(NC(=O)OC)[nH]c2c1`: the growth was -65.6% (active).

Consider `Cc1ccc(Nc2ccc(O)c3c2C(=O)c2c(O)ccc(Nc4ccc(C)cc4)c2C3=O)cc1`, for which the growth was 108%.

In the case of `O=C(Nc1ccc(/C=C2\SC(=O)N(Cc3ccc(OC(F)(F)F)cc3)C2=O)cc1)c1ccc(Cl)c([N+](=O)[O-])c1`, the growth is 71.3%.

Consider `C=C1C(=O)O[C@H]2[C@H]1CC/C(Cn1cc(-c3ccccc3)nn1)=C\CC[C@@]1(C)O[C@@H]21`, for which the growth is -28.9% (active).

Regarding `Cc1[nH]nc2ccc3nc(-c4ccc5[nH]ncc5c4)c4c(c3c12)CCCC4`, the growth is -15.5% (active).

Take `Cn1cc(-c2nc(-c3cn(C)c4ncccc34)cs2)c2ccccc21`: the growth is 28.4%.

`Cc1ccc(N2C3c4ccccc4N(S(=O)(=O)c4ccc(C)cc4)C2c2ccccc2N3S(=O)(=O)c2ccc(C)cc2)cc1`: the growth was 80.5%.

Consider `COc1ccc(C2=C(Br)C(=O)c3nc(C)ccc3C2=O)cc1`, for which the growth is 66.2%.

Take `CC(=O)OCCc1ccccc1`: the growth is 92%.

As to `COC(=O)C(OC(C)=O)C(OC(C)=O)c1ccc(OC)c(OC)c1` (stereo not given), the growth was 81.3%.

For `CC(=O)Nc1ccc2c(c1)Cc1c(F)cccc1-2`, the growth is 97.7%.

`CCc1ccc(CNc2ccc(N3CCOCC3)c(C(=O)O)c2)cc1`: the growth was 100%.

As to `CC(C)=CCc1cc(O)cc2c1OC(C=C(C)C)C1=C2C(=O)C2=C(NCCS2(=O)=O)C1=O` (stereo not given), the growth is -35.7% (active).

As for `Cc1ccc(-c2nc3nc(-c4ccccc4)nc(N4CCCNCC4)c3o2)cc1`, the growth is -69.8% (active).

For `COc1cc(C2=Nc3c(N)nc(N)nc3NC(c3cccc(Nc4ccnc5cc(C(F)(F)F)ccc45)c3)C2)cc(OC)c1OC` (stereo not given), the growth was 63.2%.

Regarding `Nc1nc(N)c2cc(CNc3ccc(C(=O)NC(CC(=O)O)C(=O)O)cc3)ccc2n1` (stereo not given), the growth is 19.4%.

For `O=C(O)c1ccc(-n2cc(/C=N/Nc3ccc(Cl)cc3)c(-c3ccc(F)c(F)c3)n2)cc1`, the growth was 27.1%.

Regarding `Cc1ccc2c(C3C(C#N)=C(N)Oc4cc5ccccc5cc43)cc(=O)oc2c1` (stereo not given), the growth is -14.2% (active).

For `Cn1cc(-c2nc3c(F)cc4[nH]ncc4c3c3c2CCCC3)c(C(F)(F)F)n1`, the growth was -11.2% (active).

`Cc1cc(C)c(N)c(S(=O)(=O)O)c1`: the growth is 106%.

Take `O=c1[nH]c2c3ccncc3cc(-c3cccc(Cl)c3)c2c2cnccc12`: the growth was 17.6%.

For `COc1cc2c(cc1-c1c(C)noc1C)ncc1nc(C3CCCCC3)n([C@@H](C)COC(F)F)c12`, the growth is 17.4%.

With `CC1Cc2ccc(OCCN(C)C)cc2C1=O` (stereo not given), the growth was 111%.

Take `CCOC(=O)c1ccc2c(c1)[n+](=O)c(C(C)=O)c(C(F)(F)F)n2[O-]`: the growth is -65.9% (active).

Regarding `O=[N+]([O-])c1ccc(-c2ncc(-c3ccc(O)cc3O)[nH]2)cc1`, the growth is 145%.

On to `C#C[C@]1(O)CC[C@H]2[C@@H]3CC=C4c5nc(Nc6ncccn6)sc5CC[C@]4(C)[C@H]3CC[C@@]21C`, for which the growth is 60.4%.

As to `Oc1ccc(-c2nn(-c3ccccc3)cc2-c2nc3ccccc3s2)cc1`, the growth was 104%.

Take `CC(C)c1ccc(Nc2n[nH]c(=S)s2)cc1`: the growth was 97.7%.

Turning to `COc1cc2nc(Nc3ccc(F)cc3)nc(N)c2cc1OC`, the growth is 79.4%.

`O=C1N(Cc2ccccc2Cl)c2ccccc2C12NN=C(c1ccccc1)S2` (stereo not given): the growth is 58.5%.

Regarding `CCCCn1c(-c2ccc(O)cc2)cn2c3c(=O)[nH]c(=O)n(C)c3nc12`, the growth was 48.9%.

With `Cc1ccc(-c2nc(N3CCN(CC(=O)Nc4ccc(Cl)c(C(F)(F)F)c4)CC3)c3ccccc3n2)cc1`, the growth is 97.6%.

Regarding `C#CCn1cc(C=C2C(=O)N(C)C(=O)N(C)C2=O)c2cc(Cl)ccc21`, the growth is 105%.

On to `COc1nc2c(cc1S(=O)(=O)c1ccccc1)CCc1c-2cnn1-c1ccc(Cl)cc1`, for which the growth is 90.5%.

As to `Cc1cc2nc3c4ccc(Br)cc4n(CCN(C)C)c3nc2cc1C`, the growth is 3.73% (active).

As to `CC1=CC(C)(C)NC(=S)N1c1ccc(S(=O)(=O)O)c2cccc(S(=O)(=O)O)c12`, the growth is 106%.

Take `CCCCCCCC(C)NCCO` (stereo not given): the growth is 101%.

For `NS(=O)(=O)c1ccc(-n2nc(C(=O)N/N=C\c3ccc(F)cc3)cc2-c2ccc(Br)cc2)cc1`, the growth was 71%.

Turning to `C=C[Si](OC(C)=O)(OC(C)=O)OC(C)=O`, the growth is 94.3%.

With `CCOC(=O)c1cc2cccc(OC)c2oc1=O`, the growth was 117%.

For `N#C/C(Sc1nc2sc3c(c2c(=O)n1Cc1ccccc1)CCCC3)=C1/SC=C(c2ccc(Cl)cc2)N1c1ccccc1`, the growth was 84.3%.

Turning to `CS(=O)(=O)c1ccc(/C=C\C(=O)O)cc1`, the growth is 122%.

For `CCNC(=O)c1[nH]cc(-c2ccc(OC)cc2)c1-c1cc(OC)cc(OC)c1`, the growth is 82.1%.

Consider `CCn1c(Sc2nnc(NC(C)=O)s2)nc2c1c(=O)n(C)c(=O)n2C`, for which the growth is 124%.

Regarding `COc1ccc(C(=O)Nc2nc(-c3ccc(Cl)cc3)cs2)cc1`, the growth is 105%.

As for `COc1cc(/C=N/Nc2ccccc2F)cc(OC)c1OC`, the growth is 90.1%.

`CC(C)N(CCOc1ccc(-c2nc3sccn3c2-c2ccnc(S(C)(=O)=O)n2)cc1)C(C)C`: the growth is 85.8%.

With `CCCCCCCCCCCCCCCCCCSC1=CC(=O)C(OC)=C(OC)C1=O`, the growth was 66.9%.

On to `CC(=O)Nc1ccc(C=Nc2ccc3ccccc3c2)cc1`, for which the growth is 107%.

`OC(c1cc(C23CC4CC(CC(C4)C2)C3)nc2c(Cl)cc(Cl)cc12)C1CCCCN1` (stereo not given): the growth is -47.7% (active).

As for `O=C1CN2CCC1C/C2=C\c1ccnc2c(Cl)cccc12` (stereo not given), the growth was 91.8%.

With `C#C[C@]1(O)CCC2C3CCc4cc(OC5CCCC5)ccc4C3CC[C@@]21C` (stereo not given in full), the growth was 77%.

As for `CC(=O)C(C(C)=O)c1nc2sc3cc(Cl)ccc3n2c(=N)c1C#N`, the growth was 112%.

In the case of `O=C(c1ccccc1)N1N=C(c2ccc(-n3ccc(C(F)(F)F)n3)c(F)c2)CC1c1ccc[nH]1` (stereo not given), the growth is 101%.

With `Brc1ccc2[nH]cc(-c3nc(-c4c[nH]c5ccncc45)cs3)c2c1`, the growth is -55.4% (active).

For the compound `COc1cc(N=Nc2cc(S(=O)(=O)O)cc3cc(S(=O)(=O)O)cc(O)c23)c(C)cc1N=Nc1c(S(=O)(=O)O)cc2cc(Nc3ccccc3)ccc2c1O`, the growth is 93.6%.

For `CC(=O)[C@H]1CC[C@H]2[C@@H]3CCC4=CC(=O)C=C[C@]4(C)[C@H]3CC[C@]12C`, the growth was 90.9%.

With `NCCN1CCNCC1`, the growth is 97.6%.

In the case of `COC(=O)Cc1cc(COC(C)=O)ccc1C`, the growth is 84.8%.

Regarding `CC(C)(C)c1ccc(S(=O)(=O)Oc2ccc(NC(=O)C3CCCCC3)cc2)cc1`, the growth was 59.3%.

On to `CC(=O)Oc1cc(C)c(OC(C)=O)c(C)c1C`, for which the growth is 101%.

For `CN(C)c1ccc2nc3ccc(=N)cc-3sc2c1`, the growth is -28.5% (active).

In the case of `O=[N+]([O-])c1ccc(N/N=C/C2CCCCCC2)c([N+](=O)[O-])c1`, the growth was 97.1%.

Consider `COC(=O)c1oc2c(C(C)=O)c(OCCN3CCCCC3)ccc2c1C`, for which the growth is 110%.

Turning to `O=c1c2c3c(sc2nc(N/N=C/c2cn(-c4ccccc4)nc2-c2ccc(Cl)cc2)n1Cc1ccccc1)CCCC3`, the growth was -32.4% (active).

Turning to `CSc1nn(-c2ccccc2)c2ncnc(Oc3ccccc3)c12`, the growth was 109%.

`COc1ccc(C2CC(c3ccccc3)=Nc3ccccc3S2)cc1` (stereo not given): the growth was 85.7%.

With `CCCCc1oc2ccccc2c1C(=O)c1ccc(O)cc1`, the growth was 68%.

For the compound `COc1ccccc1CNCCN1C(=O)c2ccc3c4c(ccc(c24)C1=O)C(=O)N(CCNCc1ccccc1OC)C3=O`, the growth was -71.8% (active).

With `O=C1/C(=N\c2cc(=O)[nH]n2S(=O)(=O)c2ccccc2)Nc2ccccc21`, the growth was 102%.
